A selection: hits, their analogues and other compounds. The true share with any hit is near 1.5%.
PvdQ acylase: P. aeruginosa PvdQ acylase inhibitors, primary screen, biochemical, fluorescence, plate reader and imaging, single point; purified PvdQ acylase; PvdQ acylase [Pseudomonas aeruginosa LESB58]; inhibition, % at 10 µM; actives 0.063% (n = 340,000); in the data active means inhibition above about 30%, passing the limit was not always enough; inconclusive means no clear call, values can overlap the other calls
N-glyco inh: increase of ERlucT glycosylation luciferase signal, primary screen, N-linked glycosylation inhibitor project, D54 ERlucT cells, luminescence, set 2 | reporter increase, % at 12.5 µM | actives 0.23% (n = 360,000) | D54 ERlucT glycosylation luciferase reporter, 24 h; percent of 100 nM tunicamycin response;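 active means mean luciferase reporter signal, scaled so untreated is 0 and the glycosylation-blocking control 100, at or above a set limit in every replicate; inconclusive means mean reaches the limit but not every replicate does; inactive means mean below the limit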;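 further: luciferase carries N-glycosylation sites so blocking glycosylation raises the light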
RAD52 anneal inh: RAD52 DNA annealing inhibitors, primary screen, biochemical, FRET, single point, set 2. DNA repair protein RAD52 homolog (Homo sapiens), P43351. recombinant RAD52 DNA annealing, FRET fluorescence. inhibition, % at 18.7 µM. actives 0.46% (n = 360,000);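 active means every replicate showing at least 50% inhibition; inconclusive means mean inhibition at least 50% but not in every replicate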
CFTR F508del cor: F508del CFTR correction, initial screen, CFBE line, single point; activity (quench increase), % at 7.58 µM; AID 720511, 2013; actives 0.36% (n = 350,000); CFBE cells, YFP halide quenching; stimulated with forskolin plus potentiator P3; % fluorescence drop versus neutral controls;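 active means mean added fluorescence quench of at least 8% versus neutral control, with both replicates also reaching 8%; inconclusive means only one of the mean or replicate conditions met; inactive means mean below 8% and not both replicates reaching 8%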;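 further: cells transiently co-express mutant CFTR-F508del with the halide-sensitive YFP; corrector assay measuring rescue of mutant channel to the surface after 24 h compound exposure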
RAD54 branch: inhibitors of human RAD54 branch migration, primary screen, biochemical, fluorescence, single point; DNA repair and recombination protein RAD54-like (Homo sapiens), Q92698; RAD54 Holliday junction branch migration, FAM/BHQ fluorescence; inhibition, % at 10.4 µM; actives 0.14% (n = 360,000);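 active means mean normalized replicate activity at least 40 and at least half of replicates scoring 40 or more; inconclusive means only one of the two criteria met; inactive means mean below 40 and under half of replicates reaching 40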;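 further: inhibitors cause a drop in the FAM fluorescence signal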
dFosB act: activators of delta FosB homodimer, primary screen, biochemical, fluorescence polarization, TAMRA-CDK5 oligo, single point | activation, % at 25 µM | Protein FosB (Mus musculus), P13346 | actives 0.99% (n = 340,000) | purified delta FosB; percent of positive-control signal above neutral wells;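 active means mean activation above about 17%, with every replicate also reaching it, limit read from the data, passing the limit was not always enough; inconclusive means only one of the two conditions met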
Target sequence (P13346 whole entry, looked up): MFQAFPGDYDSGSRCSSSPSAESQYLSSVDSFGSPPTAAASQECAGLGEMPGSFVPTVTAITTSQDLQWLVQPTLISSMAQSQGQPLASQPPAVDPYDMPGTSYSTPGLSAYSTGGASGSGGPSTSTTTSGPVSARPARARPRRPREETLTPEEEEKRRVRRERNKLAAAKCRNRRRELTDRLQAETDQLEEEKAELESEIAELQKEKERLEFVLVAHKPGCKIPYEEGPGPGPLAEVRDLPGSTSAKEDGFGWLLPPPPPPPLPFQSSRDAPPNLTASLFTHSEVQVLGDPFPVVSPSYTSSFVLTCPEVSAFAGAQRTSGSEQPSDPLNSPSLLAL
DNA binder FP: DNA-binding compounds via dye displacement, dose response, artefact control for RAD52 inhibitor project, biochemical, fluorescence polarization, cherry-pick; shares compounds with RAD52 anneal inh; Salmon sperm DNA/acridine orange FP displacement; actives 8% (n = 1,000); AC50, µM; AID 652128, 2013;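 active means fitted half-maximal concentration for signal loss at or below twice the highest dose tested, in every separate run, actives reach about 64 µM in these data; inconclusive means runs disagree, or flat partial signal loss, or poor fit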
Numbers stand for hits; n = inactive; u = inconclusive; x = no result shown; ! = not confirmed by another sample.

SMILES	PvdQ acylase	N-glyco inh	RAD52 anneal inh	CFTR F508del cor	RAD54 branch	dFosB act	DNA binder FP
CCOc1ccc(-c2c(C(=O)N/N=C/c3ccccc3)nnn2-c2nonc2N)cc1	n	n	n	n	x	n	x
C[C@H]1CN([C@@H](C)CO)C(=O)c2cc(-c3ccccc3)cnc2O[C@@H]1CN(C)C(=O)Cc1cccnc1	x	x	n	n	n	x	x
Cc1ccc2c(N)c(C)ccc2c1	n	n	x	x	n	n	x
C[C@@H]1CCCCO[C@H](CN(C)C(=O)CCC(F)(F)F)[C@H](C)CN([C@H](C)CO)C(=O)c2cc(NS(=O)(=O)c3ccccc3)ccc2O1	x	x	n	n	n	x	x
COc1ccc(/C=N/Nc2cc(N3CCCC3)nc(N3CCCC3)n2)cc1	n	n	73	n	n	23	n
CSC1SCC2C(=O)N(C)C(C(C)C)C(=O)OCC(NC(=O)c3cnc4ccccc4n3)C(=O)NC(C)C(=O)N(C)C1C(=O)N(C)C(C(C)C)C(=O)OCC(NC(=O)c1cnc3ccccc3n1)C(=O)NC(C)C(=O)N2C (stereo unspecified)	n	n	72	n	x	n	n
CN(C)CCCNc1ncnc2oc(-c3ccccc3)c(-c3ccccc3)c12	n	n	n	n	n	n	n
COc1ccc(OC)c(NC(=O)c2cc(S(=O)(=O)N(C)C)ccc2N2CCCC2)c1	n	n	n	n	n	n	x
COc1ccc(-c2csc(N(CCCN(C)C)C(=O)c3ccccc3Cl)n2)cc1	n	n	53	n	n	n	n
CO[C@@H]1CN(C)C(=O)c2cc(NC(C)=O)ccc2OC[C@H](C)N(C(=O)c2ccccn2)C[C@@H]1C	x	x	n	n	n	x	x
Cn1c(N=Nc2ccc(N3CCOCC3)cc2)[n+](C)c2ccccc21	n	n	103	n	92	40	11µM
COc1ccccc1N(Cc1ccccc1)S(=O)(=O)c1cccc(C(=O)NC2CC(C)(C)NC(C)(C)C2)c1	n	n	57	n	x	n	n
Oc1ccc(C2CNCCc3c2cc(O)c(O)c3Cl)cc1 (stereo unspecified)	n	n	52!	n	n	n	n
COc1ccc2nc(C)cc(Nc3ccc(N4CCN(C)CC4)cc3)c2c1	n	67	100	n	98	77	42µM
C[C@H](CO)N1C[C@H](C)[C@H](CN(C)C(=O)CN2CCOCC2)Oc2ncc(C3=CCCCC3)cc2C1=O	x	x	n	n	n	x	x
Cc1cccn2c(=O)c3cc(C#N)c(=N)n(CCCN4CCOCC4)c3nc12	n	n	x	x	n	n	x
CN(C)c1ccc(C(CN)c2c[nH]c3ccccc23)cc1 (stereo unspecified)	n	n	84	n	n	n	n
COc1cccc(OCC(O)CN2CCN(CCN3C(=O)c4cccc5cccc(c45)C3=O)CC2)c1 (stereo unspecified)	n	34	91	n	x	u	u
O=C(N/N=C/c1ccc([N+](=O)[O-])o1)c1cc2c(ccc3ccccc32)o1	n	n	n	n	x	n	x
CN(C)CCOC(=O)c1ccc2[nH]c3c(c2c1)CSCC3	n	n	99	n	x	28	n
CC(=O)OC1C([N+]2(C)CCCCC2)C[C@H]2C3CC[C@H]4C[C@H](OC(C)=O)C([N+]5(C)CCCCC5)CC4(C)[C@H]3CCC12C (stereo partly specified)	n	n	50	n	n	n	n
COc1cc(/C=C/c2cc[n+](C)cc2)ccc1OCC(=O)Nc1ccc(Cl)c(Cl)c1	n	n	69	n	n	n	n
COCC(=O)N1C[C@@H](C)[C@H](OC)CN(C)C(=O)c2cc(NC(=O)c3ccccc3)ccc2OC[C@@H]1C	x	x	n	n	n	x	x

Screens (PubChem BioAssay)
